From publication PMC5540273 (PLoS ONE, 2017)

Columns and labels:
Conditions in all cases: concentration: 1 μM, replicates: in singlicate; n = 1
PCTK2 = test system: T1, PCTK2
T1 construct: gene CDK17

PCTK3 = test system: T2, PCTK3
T2 construct: gene CDK18

PDGFRA = test system: PDGFRA
PDGFRB = test system: PDGFRB
PDPK1 = test system: PDPK1
PFTAIRE2 = test system: PFTAIRE2
PFTK1 = test system: T3, PFTK1
T3 construct: gene CDK14

PHKG1 = test system: PHKG1
PHKG2 = test system: PHKG2
PIK3C2B = test system: PIK3C2B
PIK3C2G = test system: PIK3C2G
PIK3CA = test system: PIK3CA
PIK3CB = test system: PIK3CB
PIK3CD = test system: PIK3CD
PIK3CG = test system: PIK3CG
PIK4CB = test system: T4, PIK4CB
T4 construct: gene PI4KB

PIKFYVE = test system: PIKFYVE
PIM1 = test system: PIM1
PIM2 = test system: PIM2
PIM3 = test system: PIM3
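Also: KINOMEscan kinase panel screen.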

Row | Compound | %Inh (PCTK2) [%] | %Inh (PCTK3) [%] | %Inh (PDGFRA) [%] | %Inh (PDGFRB) [%] | %Inh (PDPK1) [%] | %Inh (PFTAIRE2) [%] | %Inh (PFTK1) [%] | %Inh (PHKG1) [%] | %Inh (PHKG2) [%] | %Inh (PIK3C2B) [%] | %Inh (PIK3C2G) [%] | %Inh (PIK3CA) [%] | %Inh (PIK3CB) [%] | %Inh (PIK3CD) [%] | %Inh (PIK3CG) [%] | %Inh (PIK4CB) [%] | %Inh (PIKFYVE) [%] | %Inh (PIM1) [%] | %Inh (PIM2) [%] | %Inh (PIM3) [%]
1 | CCS(=O)(=O)c1ccc(OC)c(Nc2nccc(-c3c(-c4cccc(NC(=O)c5c(F)cccc5F)c4)nn4ncccc34)n2)c1 [GSK326180] | 0 | 18 | 0 | 40 | 0 | 27 | 17 | 1 | 0 | 0 | 0 | 0 | 0 | 0 | 3 | 7 | 0 | 0 | 0 | 0
2 | Cl.Cl.NCC(C(=O)Nc1cc(Br)c(-c2ccnc3[nH]ccc23)s1)c1ccccc1 (stereo not shown) [GSK1269851] | 6 | 0 | 0 | 38 | 0 | 24 | 28 | 49 | 0 | 0 | 0 | 0 | 0 | 0 | 0 | 9 | 0 | 19 | 0 | 0
3 | Cl.NC(=O)c1cccc(Nc2nccc(Nc3ccc(Oc4c(Cl)cccc4Cl)c(Cl)c3)n2)c1 [GW659009] | 0 | 0 | 0 | 36 | 0 | 15 | 0 | 0 | 0 | 0 | 0 | 0 | 0 | 4 | 0 | 0 | 0 | 13 | 0 | 4
4 | COc1ccc(CNC(=O)NC2CCN(c3ccnc(Nc4ccc(F)cc4)n3)CC2)cc1 [GSK1379788] | 0 | 0 | 0 | 35 | 0 | 0 | 13 | 0 | 0 | 0 | 0 | 0 | 0 | 0 | 0 | 0 | 6 | 0 | 0 | 0
5 | NCCCC(NC(=O)c1cc(Br)c(-c2ccnc3[nH]ccc23)s1)c1ccccc1.O=C(O)C(F)(F)F.O=C(O)C(F)(F)F (stereo not shown) [GSK1287544] | 0 | 0 | 0 | 28 | 14 | 25 | 0 | 0 | 0 | 0 | 0 | 0 | 100 | 0 | 0 | 0 | 0 | 59 | 93 | 22
6 | COc1cccc(-c2ccc3c(NC(=O)C4CC4)n[nH]c3n2)c1 [SB-710903] | 19 | 30 | 0 | 34 | 0 | 10 | 25 | 0 | 0 | 0 | 0 | 0 | 0 | 9 | 0 | 0 | 27 | 12 | 0 | 0
7 | c1ccc(-c2n[nH]cc2Nc2ccnc3ccccc23)nc1 [GW694077] | 0 | 9 | 20 | 65 | 0 | 16 | 18 | 0 | 30 | 29 | 15 | 0 | 0 | 0 | 14 | 95.7 | 0 | 81 | 7 | 79
8 | CN(c1ccc(NC(=O)Nc2cc(C(F)(F)F)ccc2F)cc1)c1ccnc(Nc2ccc(S(N)(=O)=O)cc2)n1 [GW809893] | 97.9 | 95.5 | 96.1 | 99.9 | 35 | 96.5 | 97 | 14 | 0 | 29 | 39 | 3 | 0 | 30 | 31 | 0 | 0 | 0 | 0 | 0
9 | CNC(=O)c1ccccc1Nc1nc(Nc2ccc(N3CCOCC3)cc2)ncc1Cl.Cl [GSK1576028] | 43 | 0 | 80 | 100 | 42 | 43 | 17 | 84 | 72 | 17 | 0 | 15 | 50 | 29 | 31 | 56 | 53 | 45 | 0 | 55
10 | COc1cc(Nc2nccc(N3CCC(NC(=O)c4cc5ccccc5s4)C3)n2)cc(OC)c1OC (stereo not shown) [GSK1379760] | 9 | 20 | 0 | 44 | 50 | 7 | 0 | 12 | 0 | 0 | 0 | 0 | 0 | 14 | 0 | 0 | 6 | 16 | 0 | 3
11 | Cl.c1ccc(-c2ccc3c(Nc4ccc5[nH]ccc5c4)ccnc3c2)nc1 [GW440138] | 6 | 28 | 99.2 | 99.9 | 0 | 0 | 14 | 0 | 0 | 0 | 0 | 0 | 37 | 2 | 0 | 0 | 16 | 0 | 0 | 0
12 | COC(=O)Nc1nc2cc(Oc3ccc(NC(=O)Nc4cc(C(F)(F)F)ccc4F)cn3)ccc2[nH]1.Cl.Cl [GW681170] | 16 | 16 | 94.7 | 99.8 | 0 | 68 | 21 | 0 | 0 | 0 | 0 | 0 | 5 | 0 | 0 | 0 | 0 | 9 | 0 | 0
13 | O=C(NC1CCN(c2ccnc(Nc3ccc(F)cc3)n2)C1)c1cc2ccccc2s1 (stereo not shown) [GSK1379716] | 11 | 32 | 0 | 28 | 0 | 25 | 13 | 19 | 7 | 0 | 0 | 0 | 0 | 0 | 0 | 0 | 4 | 20 | 0 | 11
14 | CN(C)Cc1ccc(-c2ccc3c(Nc4ccc(Oc5ccccn5)cc4)ccnc3c2)o1 [GW567148] | 0 | 0 | 82 | 98.7 | 0 | 0 | 0 | 2 | 0 | 0 | 0 | 0 | 0 | 0 | 0 | 0 | 0 | 0 | 0 | 0
15 | O=C(Nc1n[nH]c2cc(-c3ccoc3)ccc12)C1CC1 [SB-738481] | 51 | 22 | 62 | 90 | 0 | 21 | 29 | 0 | 0 | 7 | 0 | 0 | 13 | 5 | 12 | 8 | 1 | 0 | 0 | 0
16 | FC(F)(F)c1ccc(/C=C/c2cncnc2Nc2ccc3[nH]c(Cc4ccccc4)nc3c2)cc1 [GW709199] | 0 | 4 | 0 | 0 | 0 | 33 | 15 | 43 | 0 | 0 | 0 | 0 | 0 | 0 | 0 | 0 | 8 | 0 | 22 | 0
17 | Cc1ccc(C(=O)Nc2ccc(Nc3ccnc4cc(-c5nccs5)ccc34)cc2O)cc1.Cl [GW494702] | 0 | 0 | 28 | 74 | 10 | 7 | 0 | 4 | 0 | 0 | 23 | 0 | 0 | 0 | 0 | 30 | 0 | 0 | 6 | 0
18 | COc1cc(Nc2nccc(N3CCC(NC(=O)Nc4cccc(C(C)=O)c4)C3)n2)cc(OC)c1OC (stereo not shown) [GSK1379753] | 26 | 0 | 0 | 77 | 0 | 0 | 23 | 0 | 2 | 0 | 0 | 5 | 0 | 46 | 20 | 78 | 0 | 0 | 0 | 0
19 | CSc1cccc2c(-c3ccncn3)c(-c3ccc(F)cc3)nn12 [GW514786] | 0 | 14 | 0 | 7 | 0 | 20 | 28 | 12 | 0 | 0 | 0 | 0 | 0 | 0 | 0 | 0 | 19 | 0 | 0 | 15
20 | C[C@@H](Oc1cc(-n2cnc3cc(-c4ccnc(NCCS(C)(=O)=O)c4)ccc32)sc1C(N)=O)c1ccccc1Cl [GSK907232] | 9 | 25 | 71 | 97.4 | 28 | 14 | 12 | 0 | 2 | 0 | 0 | 0 | 0 | 39 | 1 | 9 | 0 | 19 | 0 | 27
